# Data reported in PubChem BioAssay (EPA / NIEHS).
# Records with an inconclusive call do not appear. Activity calls are given as the source filed them. Rule for the calls: active = hit-call score of the fitted dose curve at least 0.9, where 1 is the maximum; inconclusive = response in the unintended direction; inactive = score below 0.9.
# Target: human Peroxisome Proliferator-activated Receptor delta (PPARd), PPARD (gene 5467) (UniProt Q03181)
# Assay: ATG_PPARd_TRANS: Attagene TRANS-FACTORIAL HepG2 Assay for human Peroxisome Proliferator-activated Receptor delta (PPARd) (AID 2283002)
# Method in brief: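 Read-out: reporter mRNA induction, quantified by fluorescent RT-PCR products resolved by capillary electrophoresis. Human HepG2 liver cells carried transiently transfected Gal4-UAS reporter constructs with chimeric NR-Gal4 fusions. Cells were dosed for 24 h; DMSO served as baseline.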
# human Peroxisome Proliferator-activated Receptor delta (PPARd), PPARD (gene 5467), sequence (Q03181 whole entry, looked up): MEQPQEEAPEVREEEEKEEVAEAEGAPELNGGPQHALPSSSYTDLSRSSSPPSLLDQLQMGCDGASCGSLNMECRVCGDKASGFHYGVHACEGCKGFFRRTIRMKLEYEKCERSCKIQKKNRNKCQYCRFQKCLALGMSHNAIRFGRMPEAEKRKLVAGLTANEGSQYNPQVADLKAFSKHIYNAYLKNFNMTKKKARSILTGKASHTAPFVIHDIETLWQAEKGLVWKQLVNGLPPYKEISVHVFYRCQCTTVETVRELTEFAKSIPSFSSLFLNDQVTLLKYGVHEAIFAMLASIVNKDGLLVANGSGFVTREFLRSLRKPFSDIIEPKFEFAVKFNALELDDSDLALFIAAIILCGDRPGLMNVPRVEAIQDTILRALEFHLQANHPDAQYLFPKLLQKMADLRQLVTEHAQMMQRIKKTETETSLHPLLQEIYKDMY
row,SMILES,outcome
1,CC(C)(CO)C(O)C(=O)NCCCO (centres undefined),inactive
2,CCCCc1ccc(Cl)cc1,inactive
3,CC(C)C(=O)OCCOc1ccccc1,inactive
4,COc1cc(O)c(C(=O)c2ccccc2)cc1S(=O)(=O)O,inactive
5,CC(C)(C)C1CCC(=O)CC1,inactive
6,CCCCNS(=O)(=O)c1ccc(C)cc1,inactive
7,[Cl][Eu]([Cl])[Cl],inactive
8,CCC(C)C(=O)OCCc1ccccc1 (centres undefined),inactive
9,CCCCOCCOCCOC(C)=O,inactive
10,CCCCCCCCCCCCCc1ccccc1,inactive
11,CC1CC(=O)CC(C)(C)C1 (centres undefined),inactive
12,CC(C=O)c1ccccc1 (centres undefined),inactive
13,Cc1ccc(S(=O)(=O)N=C=O)cc1,inactive
14,CCCCOC(=O)C(C)CC (centres undefined),inactive
15,CCCCC(CC)COS(=O)(=O)O (centres undefined),inactive
16,CCCCCCCCCCCCC,inactive
17,CCCC/C=C/C=C\C=O,inactive
18,CCCCCCCCCCCCc1ccc(O)cc1,inactive
19,Cc1cc(=O)[nH]c(=O)[nH]1,inactive
20,CCc1occc(=O)c1O,inactive
21,C[Si]1(C)O[Si](C)(C)O[Si](C)(C)O[Si](C)(C)O[Si](C)(C)O1,inactive
22,C=Cc1cccc(C)c1,inactive
23,CC(C)(C)NC(=O)[C@H]1CC[C@H]2[C@@H]3CC[C@H]4NC(=O)C=C[C@]4(C)[C@H]3CC[C@]12C,inactive

# Target: human Retinoic Acid Receptor beta (RARb), RARB (gene 5915) (UniProt P10826)
# Sequence (P10826 whole entry, looked up): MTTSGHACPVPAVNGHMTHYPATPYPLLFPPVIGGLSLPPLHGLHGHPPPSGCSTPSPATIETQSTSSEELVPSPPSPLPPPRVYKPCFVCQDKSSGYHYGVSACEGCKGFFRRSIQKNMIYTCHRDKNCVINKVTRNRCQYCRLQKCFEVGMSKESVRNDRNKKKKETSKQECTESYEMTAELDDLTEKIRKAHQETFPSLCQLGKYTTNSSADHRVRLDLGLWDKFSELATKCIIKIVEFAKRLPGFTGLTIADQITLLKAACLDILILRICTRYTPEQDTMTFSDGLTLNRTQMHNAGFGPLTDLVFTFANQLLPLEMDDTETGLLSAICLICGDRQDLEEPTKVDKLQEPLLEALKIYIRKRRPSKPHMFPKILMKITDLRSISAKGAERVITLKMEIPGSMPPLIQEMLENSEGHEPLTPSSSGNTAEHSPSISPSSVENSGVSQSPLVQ
# Assay: ATG_RARb_TRANS: Attagene TRANS-FACTORIAL HepG2 Assay for human Retinoic Acid Receptor beta (AID 2283004)
# Method in brief: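 Induction of reporter mRNA from a chimeric RARb-Gal4 construct was measured by RT-PCR, FAM labelling, HpaI digestion and capillary electrophoresis. Measurements followed 24 h compound treatment of transiently transfected human HepG2 liver cells, with DMSO as baseline.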
row,SMILES,outcome
1,CO[Si](C)(C)OC,inactive
2,CCCCNC(=S)NCCCC,inactive
3,CCOC(=O)c1ccccc1C,inactive
4,CC(=O)CCC=C(C)C,inactive
5,CCCCC(=O)O,inactive
6,CC(C)c1ccc(O)c(C(C)C)c1,inactive
7,Cc1cccc(C(C)(C)C)c1O,inactive
8,CC(C)CO,inactive
9,Cc1noc(NS(=O)(=O)c2ccc(N)cc2)c1C,inactive
10,CC(=O)CCC1=C(C)CCCC1(C)C,inactive
11,CC1CCC(=O)C1=O (centres undefined),inactive
12,CCCCC1CCC(=O)O1 (centres undefined),inactive
13,C=C[Si](OCCOC)(OCCOC)OCCOC,inactive
14,O=C(Cl)c1ccc(C(=O)Cl)cc1,inactive

# Target: Retinoic acid receptor alpha (Homo sapiens) (UniProt P10276)
# Sequence (P10276 whole entry, looked up): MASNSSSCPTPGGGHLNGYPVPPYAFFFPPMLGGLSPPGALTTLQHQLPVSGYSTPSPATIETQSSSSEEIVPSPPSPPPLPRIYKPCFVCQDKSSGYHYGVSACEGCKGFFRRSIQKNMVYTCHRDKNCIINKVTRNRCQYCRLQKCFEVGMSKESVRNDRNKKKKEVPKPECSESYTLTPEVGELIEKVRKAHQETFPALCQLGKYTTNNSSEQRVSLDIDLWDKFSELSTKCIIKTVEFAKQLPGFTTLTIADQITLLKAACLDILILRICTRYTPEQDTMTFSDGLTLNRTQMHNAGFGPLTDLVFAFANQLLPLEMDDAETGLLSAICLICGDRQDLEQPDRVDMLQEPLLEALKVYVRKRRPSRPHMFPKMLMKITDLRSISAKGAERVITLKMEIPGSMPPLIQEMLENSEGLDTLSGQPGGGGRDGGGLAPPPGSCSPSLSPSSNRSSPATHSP
# Assay: ATG_RARa_TRANS: Attagene TRANS-FACTORIAL HepG2 Assay for human Retinoic Acid Receptor alpha (RARa) (AID 2283005)
# Method in brief: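 HepG2 transiently transfected with multiplex GAL4-UAS reporter units including a human RARa–GAL4 chimera; 24 h compound exposure. Reporter mRNA quantified by RT-PCR, 6-FAM labeling and capillary electrophoresis; gain of signal versus DMSO.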
row,SMILES,outcome
1,CCOC(=O)c1ccccc1C,inactive
2,CCCCC(=O)O,inactive
3,Cc1cccc(C(C)(C)C)c1O,inactive
4,CC(C)CO,inactive
5,Cc1noc(NS(=O)(=O)c2ccc(N)cc2)c1C,inactive
6,CCCCC1CCC(=O)O1 (centres undefined),inactive

# Target: Peroxisome proliferator-activated receptor gamma (Homo sapiens) (UniProt P37231)
# Sequence (P37231 whole entry, looked up): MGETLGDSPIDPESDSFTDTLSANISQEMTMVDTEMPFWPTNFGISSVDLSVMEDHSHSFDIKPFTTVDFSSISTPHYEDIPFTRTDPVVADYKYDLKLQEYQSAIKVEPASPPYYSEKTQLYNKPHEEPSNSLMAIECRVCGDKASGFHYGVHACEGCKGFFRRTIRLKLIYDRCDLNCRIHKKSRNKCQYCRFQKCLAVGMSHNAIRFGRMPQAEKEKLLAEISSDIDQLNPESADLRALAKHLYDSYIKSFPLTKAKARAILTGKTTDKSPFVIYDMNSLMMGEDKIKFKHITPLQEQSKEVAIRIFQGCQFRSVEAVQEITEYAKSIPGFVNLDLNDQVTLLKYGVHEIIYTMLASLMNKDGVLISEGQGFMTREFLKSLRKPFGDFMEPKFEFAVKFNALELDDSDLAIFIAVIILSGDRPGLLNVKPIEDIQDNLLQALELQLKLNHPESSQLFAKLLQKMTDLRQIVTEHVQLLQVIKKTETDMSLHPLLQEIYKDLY
# Assay: ATG_PPARg_TRANS: Attagene TRANS-FACTORIAL HepG2 Assay for human Peroxisome Proliferator-activated Receptor-gamma (PPARg) (AID 2283007)
# Method in brief: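 HepG2 cells are transiently transfected with GAL4-UAS reporter units driven by chimeric NR-Gal4 fusions and dosed for 24 h. Reporter mRNA is quantified by RT-PCR, 6-FAM labelling, HpaI digestion and capillary electrophoresis. Induction is scored against DMSO.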
SMILES,outcome,AC50
CC(C)(CO)C(O)C(=O)NCCCO (centres undefined),inactive,–
CC(C)C(=O)OCCOc1ccccc1,inactive,–
CCCCNC(=S)NCCCC,inactive,–
CC(=O)CCC=C(C)C,inactive,–
CC(C)c1ccc(O)c(C(C)C)c1,inactive,–
Cc1cccc(C(C)(C)C)c1O,inactive,–
CC(=O)CCC1=C(C)CCCC1(C)C,inactive,–
CCCC/C=C/C=C\C=O,–,7.73 µM (active)
CCCCC1CCC(=O)O1 (centres undefined),inactive,–
C[Si]1(C)O[Si](C)(C)O[Si](C)(C)O[Si](C)(C)O[Si](C)(C)O1,inactive,–

# Target: Nuclear receptor subfamily 1 group I member 2 (Homo sapiens) (UniProt O75469)
# Sequence (O75469 whole entry, looked up): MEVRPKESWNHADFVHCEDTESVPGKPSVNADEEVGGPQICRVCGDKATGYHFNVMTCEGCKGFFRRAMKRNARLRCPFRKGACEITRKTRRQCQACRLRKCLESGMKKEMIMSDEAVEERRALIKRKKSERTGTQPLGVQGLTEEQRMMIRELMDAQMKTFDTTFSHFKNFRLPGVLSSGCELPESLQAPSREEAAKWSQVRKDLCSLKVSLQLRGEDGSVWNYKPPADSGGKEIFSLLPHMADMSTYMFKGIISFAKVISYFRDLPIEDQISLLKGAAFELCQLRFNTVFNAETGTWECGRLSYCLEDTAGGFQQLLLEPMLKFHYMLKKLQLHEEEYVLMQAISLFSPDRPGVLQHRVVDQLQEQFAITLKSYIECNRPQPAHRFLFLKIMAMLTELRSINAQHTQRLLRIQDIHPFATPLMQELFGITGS
# Assay: ATG_PXR_TRANS: Attagene TRANS-FACTORIAL HepG2 Assay for human Pregnane X Receptor (PXR) (AID 2283008)
# Method in brief: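 Transactivation by exogenous PXR–GAL4 fusion measured as reporter transcript induction after 24 h compound treatment of transfected human HepG2 cells. Read-out via RT-PCR and capillary electrophoresis of labelled fragments, fitted upward relative to DMSO.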
SMILES,outcome,AC50
CCCCc1ccc(Cl)cc1,inactive,–
CO[Si](C)(C)OC,inactive,–
COc1cc(O)c(C(=O)c2ccccc2)cc1S(=O)(=O)O,inactive,–
CC(C)(C)C1CCC(=O)CC1,inactive,–
CCCCNS(=O)(=O)c1ccc(C)cc1,inactive,–
[Cl][Eu]([Cl])[Cl],inactive,–
CCC(C)C(=O)OCCc1ccccc1 (centres undefined),inactive,–
CCCCNC(=S)NCCCC,inactive,–
CCOC(=O)c1ccccc1C,inactive,–
CCCCCCCCCCCCCc1ccccc1,inactive,–
CC1CC(=O)CC(C)(C)C1 (centres undefined),inactive,–
CC(C=O)c1ccccc1 (centres undefined),–,5.82 µM (active)
Cc1ccc(S(=O)(=O)N=C=O)cc1,inactive,–
CC(C)c1ccc(O)c(C(C)C)c1,–,6.58 µM (active)
CCCCOC(=O)C(C)CC (centres undefined),inactive,–
CCCCC(CC)COS(=O)(=O)O (centres undefined),inactive,–
Cc1cccc(C(C)(C)C)c1O,–,19.9 µM (active)
CCCCCCCCCCCCC,inactive,–
CC(=O)CCC1=C(C)CCCC1(C)C,–,6.98 µM (active)
CCCC/C=C/C=C\C=O,–,1.57 µM (active)
CC1CCC(=O)C1=O (centres undefined),inactive,–
CCCCC1CCC(=O)O1 (centres undefined),–,41.4 µM (active)
CCCCCCCCCCCCc1ccc(O)cc1,–,3 µM (active)
Cc1cc(=O)[nH]c(=O)[nH]1,inactive,–
C=C[Si](OCCOC)(OCCOC)OCCOC,inactive,–
O=C(Cl)c1ccc(C(=O)Cl)cc1,inactive,–
C[Si]1(C)O[Si](C)(C)O[Si](C)(C)O[Si](C)(C)O[Si](C)(C)O1,inactive,–
C=Cc1cccc(C)c1,inactive,–
CC(C)(C)NC(=O)[C@H]1CC[C@H]2[C@@H]3CC[C@H]4NC(=O)C=C[C@]4(C)[C@H]3CC[C@]12C,–,19.8 µM (active)

# Target: human Retinoic Acid Receptor gamma (RARg), RARG (gene 5916) (UniProt P13631)
# Sequence (P13631 whole entry, looked up): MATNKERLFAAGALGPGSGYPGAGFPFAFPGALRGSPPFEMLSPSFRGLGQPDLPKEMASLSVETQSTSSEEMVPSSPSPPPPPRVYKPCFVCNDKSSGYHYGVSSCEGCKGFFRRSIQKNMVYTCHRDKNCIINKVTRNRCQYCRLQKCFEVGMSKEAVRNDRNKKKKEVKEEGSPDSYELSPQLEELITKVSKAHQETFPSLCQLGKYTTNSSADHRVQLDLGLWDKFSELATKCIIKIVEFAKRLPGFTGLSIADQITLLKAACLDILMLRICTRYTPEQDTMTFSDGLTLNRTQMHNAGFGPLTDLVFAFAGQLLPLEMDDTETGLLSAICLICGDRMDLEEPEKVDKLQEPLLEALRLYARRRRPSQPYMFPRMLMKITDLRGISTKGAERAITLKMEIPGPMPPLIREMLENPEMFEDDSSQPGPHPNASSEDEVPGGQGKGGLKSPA
# Assay: ATG_RARg_TRANS: Attagene TRANS-FACTORIAL HepG2 Assay for human Retinoic Acid Receptor gamma (RARg) (AID 2283009)
# Method in brief: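 TRANS format measured activity of exogenous NR-GAL4 fusion (RARg) in transfected HepG2 liver cells after 24 h dosing. Induced reporter RNA was detected by RT-PCR/capillary electrophoresis fluorescence, analysed in the positive direction against DMSO.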
row,SMILES,outcome
1,CCCCNC(=S)NCCCC,inactive
2,CCCCC(=O)O,inactive
3,CC(C)c1ccc(O)c(C(C)C)c1,inactive
4,Cc1cccc(C(C)(C)C)c1O,inactive
5,CCCCC1CCC(=O)O1 (centres undefined),inactive
6,CCCCCCCCCCCCc1ccc(O)cc1,inactive
7,O=C(Cl)c1ccc(C(=O)Cl)cc1,inactive

# Target: human RAR-related Orphan Receptor beta (RORb), RORB (gene 6096) (UniProt Q92753)
# Sequence (Q92753 whole entry, looked up): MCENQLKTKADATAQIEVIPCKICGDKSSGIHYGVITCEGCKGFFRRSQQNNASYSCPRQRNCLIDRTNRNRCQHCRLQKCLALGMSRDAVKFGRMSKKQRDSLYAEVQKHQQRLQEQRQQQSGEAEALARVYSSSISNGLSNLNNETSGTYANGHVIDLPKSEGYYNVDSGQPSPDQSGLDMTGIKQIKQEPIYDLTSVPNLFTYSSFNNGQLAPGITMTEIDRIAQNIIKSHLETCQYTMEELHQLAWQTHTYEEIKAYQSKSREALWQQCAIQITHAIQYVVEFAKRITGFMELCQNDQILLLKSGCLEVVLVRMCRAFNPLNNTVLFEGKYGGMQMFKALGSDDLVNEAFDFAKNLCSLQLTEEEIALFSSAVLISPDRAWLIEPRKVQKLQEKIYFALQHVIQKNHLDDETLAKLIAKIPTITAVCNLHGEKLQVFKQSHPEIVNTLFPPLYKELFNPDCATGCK
# Assay: ATG_RORb_TRANS: Attagene TRANS-FACTORIAL HepG2 Assay for human RAR-related Orphan Receptor beta (RORb) (AID 2283010)
# Method in brief: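 Transfect HepG2 with multiple GAL4-UAS reporter transcription units; dose chemicals for 24 h; isolate RNA, reverse-transcribe and PCR-amplify reporter sequences; label, digest and resolve fragments by capillary electrophoresis; fit increases relative to DMSO.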
row,SMILES,outcome
1,CC(C)(CO)C(O)C(=O)NCCCO (centres undefined),inactive
2,CC(C)C(=O)OCCOc1ccccc1,inactive
3,CC(C)(C)C1CCC(=O)CC1,inactive
4,CCCCNC(=S)NCCCC,inactive
5,CCCCCCCCCCCCCc1ccccc1,inactive
6,CC(=O)CCC=C(C)C,inactive
7,CC(C=O)c1ccccc1 (centres undefined),inactive
8,CCCCC(=O)O,inactive
9,CC(C)CO,inactive
10,O=C(Cl)c1ccc(C(=O)Cl)cc1,inactive
